In the library only some 5% were active in any assay of this set; here they are far more common.
TbPYK inhibitor: inhibitors of Trypanosoma brucei pyruvate kinase; TbPYK enzyme, Kinase-Glo Plus ATP luminescence, 45 min; Potency, µM (series often up to 76.8 µM), hits mostly inhibitors; 410,000 compounds, 0.12% hits; AID 624173; note: nearly all actives have a fitted effect of over 50% in size
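Screened from lowest to highest concentration, compounds were pinned into TbPYK/substrate mixtures, and ADP (130 uM final) was added. Plates sat at room temperature for 45 min prior to Kinase-Glo Plus detection by luminescence.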
HCMV antiviral: human cytomegalovirus inhibition | HFF cells, HCMV-luciferase reporter, 72 h; hits give low values | activity change, negative = inhibition, % at 57.5 µM | 410,000 compounds, 4.5% hits | AID 1259415; in the data active = activity change below about -60%; inconclusive = no clear call, values can overlap the other calls; inactive = above about -39%
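Two compound doses tested in HFFs infected with HCMV-luciferase, MOI 1 PFU/cell, 72 h at 37C. Lysate luminescence read with OneGlo; data normalized against buffer-only and 10uM Salinomycin inhibitor controls.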
Vaccinia Venus: vaccinia inhibition (Venus reporter). Vaccinia virus Venus reporter expression, fluorescence. Potency, µM (titrated, usually from 36.5 µM), most hits filed as inhibitors. 330,000 compounds, 0.46% hits; calls by dose curve; tested in A549 cells; note: nearly all actives have a fitted effect of over 30% in size
LmPK inh: blocks Leishmania mexicana pyruvate kinase activity. Q27686. purified LmPK, Kinase-Glo ATP luminescence, 1 h. Potency, µM (series often up to 57.5 µM), usual class: inhibitors. 290,000 compounds, 0.37% hits. AID 1721
Target sequence (Q27686 whole entry, looked up): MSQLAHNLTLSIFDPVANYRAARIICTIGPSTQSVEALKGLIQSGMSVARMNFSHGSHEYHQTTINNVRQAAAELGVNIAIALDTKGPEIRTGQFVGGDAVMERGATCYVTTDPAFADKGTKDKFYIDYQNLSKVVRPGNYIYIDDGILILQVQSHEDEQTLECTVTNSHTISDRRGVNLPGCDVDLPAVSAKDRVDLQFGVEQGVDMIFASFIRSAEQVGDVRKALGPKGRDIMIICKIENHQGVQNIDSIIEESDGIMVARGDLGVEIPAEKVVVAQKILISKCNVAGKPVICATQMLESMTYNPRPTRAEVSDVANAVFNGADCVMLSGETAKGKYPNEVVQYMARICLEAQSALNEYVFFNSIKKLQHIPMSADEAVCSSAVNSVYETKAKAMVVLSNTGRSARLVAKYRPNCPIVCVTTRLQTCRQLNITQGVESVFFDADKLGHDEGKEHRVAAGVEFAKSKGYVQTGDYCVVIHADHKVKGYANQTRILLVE
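Screened at intermediate enzyme activity to detect both inhibitors and activators: LmPK at 0.1 nM, with a 0.5 nM enzyme column as activation reference. PEP 0.5 mM, ADP 0.1 mM; ATP detected by luminescence after 1 h.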
VACV mCherry inh: inhibitors of vaccinia virus infection (mCherry reporter signal) | 310,000 compounds, 0.63% hits | AID 720579 | Vaccinia virus mCherry reporter infection, fluorescence | Potency, µM (highest dose often 36.5 µM), usual class: inhibitors; calls by dose curve; tested in A549 cells; note: nearly all actives have a fitted effect of over 35% in size
Numbers stand for hits; . = inactive; ? = inconclusive; / = no result given; + = active, no number; [ ] = another dose, or the depositor's remark. Unless noted, calls come from the whole dose curve; as a rule, active = well fitted curve in the direction sought with a large enough effect; inconclusive = small, poorly fitted or top-dose-only effect, or another doubt; inactive = no such curve, though single readings can be large; an effect the other way counts as inactive or inconclusive.

SMILES	TbPYK inhibitor	HCMV antiviral	Vaccinia Venus	LmPK inh	VACV mCherry inh
CCc1ccc(-n2nc(C)c3c2NC(=O)CSC3c2ccc(OC)cc2OC)cc1 (stereo unspecified)	.	-67.4	.	/	.
CCC1CCCCN1CCCNC(=O)c1ccc2c(c1)N(Cc1ccccc1F)C(=O)c1ccccc1S2(=O)=O (stereo unspecified)	.	-101.5	?	/	.
CC(C)CCNCC(O)CON=C1c2ccccc2-c2ccccc21 (stereo unspecified)	.	-72	?	.	?
O=C(NN=Cc1cccc(O)c1O)c1ccccc1	.	-94	?	/	10µM
CCN(CC)C(=O)CSc1nc2cc(OC)c(OC)cc2c(=O)n1Cc1ccc(Cl)cc1	/	-78	/	.	/
Cc1ccc(NC(=O)Cc2ccc(-n3c(C)nc4cccnc43)cc2)c(Cl)c1	.[15.4 µM]	+	?	/	.
OC(CN1CCOCC1)(c1ccccc1)c1ccccn1 (stereo unspecified)	.	.	.	.	.
CN1CCN(C(=O)c2ccc(Cl)c(S(=O)(=O)N3CCCCCC3)c2)CC1	.	.	.	.	.
CCOc1ccccc1CNC(=O)CCc1c(C)nn(-c2ccc(N3CCCC3)nn2)c1C	.	-60.3	.	/	.
CC(CN1CCN(CC(C)C(=O)c2ccccc2)CC1)C(=O)c1ccccc1 (stereo unspecified)	.	.	.	/	.
CC(C)(C)OC(=O)N1CCCC(C(=O)Nc2cccc(C(=O)N3CCCCC3)c2)C1 (stereo unspecified)	.	.	.	/	.
C[C@@H]1CN([C@@H](C)CO)C(=O)CCCn2nncc2CO[C@@H]1CN(C)C(=O)c1cc(-c2ccccc2)on1	.	.	.	/	.
O=c1c2cc(N3CCOCC3)ccc2[nH]c(=S)n1Cc1ccc(Cl)cc1	.	-87	.	.	.
CCCc1cc(C(=O)N/N=C/c2ccc(CC)s2)c2ccccc2n1	.	.	?	.	.
Cc1cc(=O)[nH]c(N2CCCCC2)n1	.	.	.	/	.
CCN(CC)c1ccc(NC(=O)CN2C(=O)CSc3ncccc32)c(C)c1	.	-86.4	.	.	.
CCc1cc(C(=O)N(C)CC(=O)N(CC(C)C)c2c(N)n(CC(C)C)c(=O)[nH]c2=O)sc1C	.	/	.	.	.
COc1ccc2c(c1)CCCC21NC(=O)N(CC(=O)N2CC(C)OC(C)C2)C1=O (stereo unspecified)	.	.	/	/	/
CCOC(=O)c1cnc2c(ccc3ccccc32)c1Nc1ccccc1O	.	.	.	/	.
CCOc1ccc(S(=O)(=O)c2c(C(=O)c3ccc(C)c(C)c3)cnc3ccccc23)cc1	.	.	.	/	.
COc1ccc(CN2C(=O)C(C)Nc3ncnc(N4CCN(c5ccccc5)CC4)c32)cc1 (stereo unspecified)	.	.	?	/	?
S=C(Nc1ccc(Oc2ccccc2)cc1)NC1CCCCCC1	.	.	?	.	?
N/C(=N\OC(=O)c1ccc(Cl)c([N+](=O)[O-])c1)c1ccccn1	.	-63.2	?	.	.
CCn1c(CC(=O)Nc2ccc(Cl)c(Cl)c2)nnc1SCc1ccc(Cl)cc1	.	-100	.	.	/
O=C(c1ccc2c3n(nc2c1)-c1ccc(Cl)cc1CO3)N1CCCCC1	.	.	.	25µM	.
SMILES	TbPYK inhibitor	HCMV antiviral	Vaccinia Venus	LmPK inh	VACV mCherry inh
O=C(COC(=O)c1cccc(F)c1)NC(=O)NCc1ccccc1	.	.	/	/	/
Cc1nccn1CCN(C)Cc1cn(Cc2ccccc2)nc1-c1ccc2c(c1)OCO2	.	.	.	.	.
O=C(/C=C/c1ccc([N+](=O)[O-])cc1)NCc1ccccn1	.	.	.	.	.
O=C(COc1ncnc2ccccc12)NCCc1ccc(F)cc1	.	.	.	.	?
Cc1cnc(NC(=O)C2CC(=O)N(c3cccc(Cl)c3)C2)s1 (stereo unspecified)	.	-99	/	.	/
CN(Cc1ccccc1)C(=O)CCCn1c(=O)[nH]c2cc(Cl)ccc2c1=O	.	.	?	.	/
COc1ccc(C(=O)C[n+]2ccc3c(c2)nc(-c2ccccc2)n3C)cc1	.	-91	.	.	.
CCOC(=O)[C@]12Cc3c(cc(OC)c(OC)c3OC)[C@H]1N(Cc1ccccc1)C(=O)c1cc(OC)ccc12	.	-107	?	/	?
CN(C)c1ccc(Nc2ncnc3sc4c(c23)CCCC4)cc1	.	-89.5	.	/	?
CCN(CC)CCNC(=O)c1ccc(NC(=O)c2ccc(Cl)c(S(=O)(=O)N3CCCCCC3)c2)cc1	.	-60	.	.	?
Cc1cccn2c(=O)c3cc(C(=O)NC(C)c4ccccc4)c(=N)n(CCCn4ccnc4)c3nc12 (stereo unspecified)	.	-68	.	.	.
COc1cc2c(c(OC)c1OC)-c1ccc(SC)c(=O)cc1C(NC(C)=O)CC2 (stereo unspecified)	.	-93.5	?	/	.
CN1CCN(c2ccc(NC(=O)c3sc4ccccc4c3Cl)cc2)CC1	.	?	.	.	.
CC1(C(=O)NCCc2c[nH]c3ccccc23)CCN1CC1CCCCC1 (stereo unspecified)	.	-64	.	/	.
O=C(O)c1ccc(N/N=C/c2ccc(OC(=O)c3cccc(Cl)c3)cc2)cc1	.	-64	.	.	?
CNC[C@@H]1Oc2cc(Br)ccc2S(=O)(=O)N([C@H](C)CO)C[C@H]1C	.	.	.	/	.
Cc1ccc(CN2C(=O)C(Cc3ccccc3)Nc3ncnc(N4CCOCC4)c32)cc1 (stereo unspecified)	.	.	.	/	.
O=C(Cn1c(=O)nc(-c2ccccc2)c2cc(Cl)ccc21)NCCc1ccc(Cl)cc1	.	.	.	/	.
C=CCNC(=O)/C(=C/c1cccc([N+](=O)[O-])c1)NC(=O)c1ccccc1	.	.	.	.	?
CCc1ccc(NC(=O)CN2CCCN(Cc3cccc(Cl)c3)S2(=O)=O)cc1	.[15.4 µM]	+	.	/	.
CCOc1cc(OCC)cc(C(=O)Nc2cccc(-c3nc4ccccc4[nH]3)c2)c1	.	-98	11µM	/	11µM
COc1ccc(/C=C/C(=O)Nc2ccc(Cl)c(Cl)c2)cc1OC	.	-81	.	/	.
CCOc1ccc(C(=O)C(CN2CCOCC2)c2ccccc2)cc1 (stereo unspecified)	.	-99	?	.	10µM
Cc1nc2sc(C(c3cccs3)N3CCN(C(=O)c4ccco4)CC3)c(O)n2n1 (stereo unspecified)	.	.	.	.	.
CCN(CC)CCNc1cccc2sc3ccccc3c(=O)c12	.	.	?	/	?
SMILES	TbPYK inhibitor	HCMV antiviral	Vaccinia Venus	LmPK inh	VACV mCherry inh
CC[C@H](C)[C@@H]1NC(=O)c2cc([N+](=O)[O-])cc(F)c2NCCCC[C@@H](C(N)=O)NC(=O)[C@H](CCCCN)NC1=O	.	.	.	.	.
CNC(=O)c1ccccc1-c1ccccc1	.	.	.	.	.
COC(=O)c1ccc(CSc2nc3cc(Cl)ccc3s2)o1	.	.	.	.	.
CC(C)Cn1c(SCC(=O)N2CC(=O)Nc3ccccc32)nc2ccccc21	.	.	.	.	.
O=C(Nc1ncc([N+](=O)[O-])s1)c1cccs1	?	?	.	14.1µM	.
CCCCCCCCCCCCCCCC[N+](C)(C)CCN(Cc1ccc(OC)cc1)c1ncccn1	.	/	12.6µM	/	?
COc1cc2c(c(OC)c1OC)-c1ccc(OC)c(=O)cc1[C@@H](NC(C)=O)CC2	.	-89.2	?	.	?
Cc1ccc(S(=O)(=O)c2ccccc2)cc1S	/	/	/	14µM	/
O=C(CSc1nnc(CNc2ccc(F)cc2)n1CC1CCCO1)N1CCOCC1 (stereo unspecified)	.	-98.3	.	.	.

Screens: PubChem BioAssay, National Center for Advancing Translational Sciences (NCATS)
